Here are results for 37 molecules from PubChem BioAssay (NCI).

Each structure is given as a SMILES string. Compounds without any hit were thinned out: in the full panel of roughly 79,000, 15% have a hit. Unmarked numbers belong to inactive results. Activity calls are given as the source filed them. Rule as the data show it: active = growth inhibition above about 70%; inactive = the rest.

Test [1] can be described thus: NCI Yeast Anticancer Drug Screen. Data for the rad50 strain (AID 155).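 Also: 0% = growth of vehicle-only cultures of the same strain.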 The note with it: S. cerevisiae rad50 strain growth inhibition; at 50.0 µM; hits give high values. In outline:
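Vehicle-treated cultures provide the reference for the growth inhibition reported for compound-exposed, repair-deficient yeast.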

Test [2] in a line: NCI Yeast Anticancer Drug Screen. Data for the mec2-1 strain (AID 157). As to conditions: S. cerevisiae mec2-1 strain, at 50.0 µM, hits give high values. In outline:
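Readout is yeast growth inhibition, normalised to vehicle-treated controls, in the mec2-1 strain exposed to compound.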

Test [3] is described as follows: NCI Yeast Anticancer Drug Screen. Data for the sgs1 mgt1 strain (AID 161).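 Also: 0% = growth of cultures given vehicle only.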 The note with it: S. cerevisiae sgs1 mgt1 strain, at 50.0 µM, hits give high values. In outline: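 Compounds are added to genetically altered yeast, and growth is compared with cultures given vehicle alone to give percent inhibition.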
Test [4] can be described thus: NCI Yeast Anticancer Drug Screen. Data for the cln2 rad14 strain (AID 165).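 Also: 0% = growth equal to vehicle treated cultures.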 As to conditions: S. cerevisiae cln2 rad14 strain, at 50.0 µM, hits give high values. The essentials:
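Relative to vehicle controls, growth inhibition of compound-treated cln2 rad14 yeast was recorded.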

The nature of test [5]: NCI Yeast Anticancer Drug Screen. Data for the bub3 strain (AID 167). The note with it: S. cerevisiae bub3 mutant strain, at 50.0 µM, hits give high values. In outline: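 Mutant yeast screening strain plus compound; vehicle-treated cultures serve as the 0% inhibition reference.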
Test [6] is described as follows: NCI Yeast Anticancer Drug Screen. Data for the mlh1 rad18 strain (AID 175). The note with it: S. cerevisiae mlh1 rad18 strain growth inhibition; at 50.0 µM; hits give high values. In outline:
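Test agents were incubated with a yeast strain of defined genotype (DNA damage repair defect). Inhibition of growth was derived by comparison with vehicle-exposed cultures.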

As for `O=C1NC(=S)NC(=O)C1=Cc1cc2c(cc1[N+](=O)[O-])OCO2`, the growth inhibition in test [1] was 0.45%; in test [2], -4.2%; in test [3] it was 4.4%; in test [4] it was 15.1%; in test [5], 7.95%; in test [6], -7.8%.

`CCC1(CCO)C(=O)NC(=O)NC1=O`: the growth inhibition in test [1] was -1.6%; in test [2], -48.9%; in test [3], -0.4%; in test [4] it was -12.2%; in test [5], -14.8%; in test [6], -2.7%.

Take `O=C1C=CC(=Nc2ccc(N(CCCl)CCCl)cc2)C=C1`: the growth inhibition is 39.5% in test [1]; 18.8% in test [2]; 13.3% in test [3]; 3.5% in test [4]; 7.1% in test [5]; 3.5% in test [6].

Consider `[C-]#[O+].[C-]#[O+].[C-]#[O+].[C-]#[O+].[Fe].[N-]=C(C(F)(F)F)C(F)(F)F`, for which the growth inhibition was -16.4% in test [1]; -19.8% in test [2]; -11.7% in test [3]; -0.25% in test [4]; -11.2% in test [5]; -25.4% in test [6].

Turning to `CCCCOC(=O)c1ccccc1C(=O)O.[Mn]`, the growth inhibition in test [1] is -38.7%; in test [2], -11.8%; in test [3] it was -6.15%; in test [4], -12.6%; in test [5], -29.6%; in test [6], -3.3%.

On to `COP1(=S)OCC2CCC[C@@H]2O1` (some centres not stated), for which the growth inhibition in test [1] is -19.5%; in test [2], -26.4%; in test [3], -33%; in test [4], 3.2%; in test [5], -21.9%; in test [6], -32.1%.

On to `C(=NCCN1CCOCC1)=NC1CCCCC1`, for which the growth inhibition in test [1] is -22.4%; in test [2], -3.25%; in test [3], -10.9%; in test [4], -21.1%; in test [5], -58.1%; in test [6], -16.1%.

For `CC1(C)C(=O)CC[C@@]2(C)C1=CC[C@@H]1[C@@H]2CC[C@@]2(C)[C@H]1CC[C@]2(C)O`, the growth inhibition in test [1] is 5.75%; in test [2], -14.8%; in test [3], 11.6%; in test [4], -21%; in test [5], 3.8%; in test [6] it was 7.05%.

Turning to `CC12CCC(OC3OC(CO)C(O)C(O)C3O)C=C1CCC1C2CCC2(C)C(c3ccc(=O)oc3)CCC12` (configuration not stated), the growth inhibition in test [1] is 62.5%; in test [2] it was 60%; in test [3], 46.3%; in test [4], 35.2%; in test [5], 61.2%; in test [6] it was 45.6%.

`CCC1([N+](=O)[O-])COP(=O)(NCc2ccncc2)OC1` (configuration not stated): the growth inhibition in test [1] was 8.4%; in test [2], -8.4%; in test [3], -5.95%; in test [4], 10.6%; in test [5], -5.6%; in test [6], 12.3%.

`CCCCCCP(=O)(CCCCCC)CCCCCC` (tested in a mixture with another compound): the growth inhibition in test [1] is 77.3% (active); in test [2], 83.6% (active); in test [3], 87.5% (active); in test [4] it was 78.6% (active); in test [5] it was 62%; in test [6] it was 84.2% (active).

Turning to `CNCCc1cccs1`, the growth inhibition is -27.6% in test [1]; -6.4% in test [2]; 1.25% in test [3]; -29.1% in test [4]; 6.15% in test [5]; 4.7% in test [6].

Take `N.N.N.N.N.[Co+3].[I-].[N-]=[N+]=[N-]`: the growth inhibition is -0.25% in test [1]; 32.8% in test [2]; -25.4% in test [3]; 20.4% in test [4]; -6.05% in test [5]; -9.05% in test [6].

Consider `O=C(NCC(O)CO)c1c([N+](=O)[O-])ccc(N(CCCl)CCCl)c1[N+](=O)[O-]` (configuration not stated), for which the growth inhibition was -11.2% in test [1]; -9.85% in test [2]; -0.45% in test [3]; 1.45% in test [4]; -19.1% in test [5]; 21% in test [6].

As for `ClCCN(CCCl)c1ccc2c(c1)Cc1cc(Br)ccc1-2`, the growth inhibition was 15% in test [1]; 2% in test [2]; 40.7% in test [3]; 30.8% in test [4]; 2.6% in test [5]; 6.9% in test [6].

Take `NCCCC(N)P(=O)(O)O` (configuration not stated): the growth inhibition was 12.3% in test [1]; -1.6% in test [2]; 2.6% in test [3]; -106% in test [4]; 1% in test [5]; 5.55% in test [6].

As to `O=C=Nc1ccc(Cl)cc1`, the growth inhibition in test [1] is -10.2%; in test [2] it was -14.9%; in test [3], -8.3%; in test [4] it was -21.4%; in test [5], -2.45%; in test [6], -15.9%.

As for `COc1ccc2c(c1)CCC1C2CCC2(C)C1CCC21CCNP(=O)(N(CCCl)CCCl)O1` (configuration not stated), the growth inhibition in test [1] is 72% (active); in test [2] it was 31.4%; in test [3], 72.2% (active); in test [4], 23.3%; in test [5] it was 22.4%; in test [6] it was 38.7%.

As to `CCOP(=O)(/C=C/c1cc(OC)ccc1OC)OCC`, the growth inhibition in test [1] was -0.05%; in test [2], -12.8%; in test [3], -32.4%; in test [4] it was -24.5%; in test [5] it was -29.8%; in test [6], -26.1%.

Regarding `CC1OC(OC2C(O)CC(OC3C(O)CC(OC4CCC5(C)C(CCC6C5CCC5(C)C(C7=CC(=O)OC7)C(O)CC65O)C4)OC3C)OC2C)CC(O)C1O` (configuration not stated), the growth inhibition was -12.8% in test [1]; 10.6% in test [2]; -19.1% in test [3]; -13.1% in test [4]; -5.45% in test [5]; 27.6% in test [6].

Regarding `C=CCn1nnc(N)n1`, the growth inhibition in test [1] was -11.8%; in test [2], 7.15%; in test [3], -21.8%; in test [4] it was 19.5%; in test [5], 8.35%; in test [6] it was -2.25%.

On to `Clc1ccc(C(c2ccc(Cl)cc2)c2ccccn2)cc1`, for which the growth inhibition in test [1] is 98.5% (active); in test [2] it was 98.3% (active); in test [3], 98.5% (active); in test [4], 97.8% (active); in test [5] it was 98.3% (active); in test [6], 98.4% (active).

Consider `O=C1OC(c2ccccc2)(c2ccccc2)C(=O)OC1(c1ccccc1)c1ccccc1`, for which the growth inhibition in test [1] was 16.7%; in test [2], -14%; in test [3], 7.7%; in test [4] it was 0.4%; in test [5], 10.4%; in test [6], 19.2%.

On to `C/C=C1/C[C@@H](C)[C@@](C)(O)C(=O)OCC2=CC[N+]3([O-])CC[C@@H](OC1=O)[C@@H]23` (some centres not stated), for which the growth inhibition in test [1] was -0.9%; in test [2], -17.4%; in test [3], -3.4%; in test [4], 10.7%; in test [5], -15.9%; in test [6], -53.6%.

As to `CCC[CH2][Sn]([CH2]CCC)([n]1cncn1)[n]1cncn1`, the growth inhibition is 92.2% (active) in test [1]; 96.1% (active) in test [2]; 93.7% (active) in test [3]; 78.2% (active) in test [4]; 88.5% (active) in test [5]; 93.8% (active) in test [6].

Consider `FC(F)(F)c1cccc(NC2=NCCS2)c1`, for which the growth inhibition was -22.2% in test [1]; -46.1% in test [2]; 0% in test [3]; -5.6% in test [4]; 17.9% in test [5]; -42.8% in test [6].

As to `C/C=C(/C)C(=O)O[C@H]1CC[C@@]2(C)[C@@H]3CC[C@H]4[C@]5(O)C[C@H](O)[C@@]6(O)[C@@H](CN7C[C@@H](C)CC[C@H]7[C@@]6(C)O)[C@]5(O)C[C@@]42O[C@@]13O`, the growth inhibition was 27.1% in test [1]; -15.9% in test [2]; 18% in test [3]; 0.35% in test [4]; 22.8% in test [5]; 30.6% in test [6].

`COc1ccc2c(c1O)[C@@]13CCCC=C1[C@@H](C2)[N+](C)(C)CC3`: the growth inhibition was 22.4% in test [1]; 13.7% in test [2]; -19.9% in test [3]; 15.8% in test [4]; -1.35% in test [5]; -29.6% in test [6].

Turning to `ClCc1cccnc1`, the growth inhibition in test [1] is 16.9%; in test [2], -2.35%; in test [3], 5.25%; in test [4] it was 18.1%; in test [5] it was 3.6%; in test [6], 31.7%.

Take `CC(=O)CCC(=O)O.[Ni]`: the growth inhibition is -37.5% in test [1]; 0.2% in test [2]; -7.45% in test [3]; -27.4% in test [4]; -7.65% in test [5]; 1.9% in test [6].

`NC(=Nc1ccccc1)Nc1ccccc1` (tested in a mixture with another compound): the growth inhibition in test [1] was -1.65%; in test [2] it was -12.1%; in test [3], 1.7%; in test [4], 13.2%; in test [5], 6.4%; in test [6], 6.35%.

With `CCC1(CCC(C)C)C(=O)NC(=NCCCC(N)C(=O)O)NC1=O` (configuration not stated), the growth inhibition in test [1] was 11.1%; in test [2], -0.35%; in test [3], 7.6%; in test [4], 30.3%; in test [5] it was 3.25%; in test [6], 13.1%.

Regarding `O=C(O)CCCC(=O)CCCC(=O)O`, the growth inhibition in test [1] was 0.3%; in test [2] it was 4.35%; in test [3], 22.9%; in test [4], 7.45%; in test [5], 24.6%; in test [6], 21.4%.

Turning to `O=C1c2ccccc2C(=O)N1N1CC1c1ccccc1` (configuration not stated), the growth inhibition in test [1] was -8.2%; in test [2], -36.1%; in test [3] it was 8.1%; in test [4], 18.2%; in test [5], 6.5%; in test [6], -1%.

With `N#CCc1ccccc1CC#N`, the growth inhibition in test [1] was 20.8%; in test [2], -0.65%; in test [3] it was 2.5%; in test [4], -19.7%; in test [5], 3.9%; in test [6], 18.2%.

Regarding `[N-]=[N+]=[N-]`, the growth inhibition in test [1] was 6.75%; in test [2], 5.75%; in test [3] it was 15%; in test [4] it was -3.05%; in test [5], 18%; in test [6], -13.7%.

`NNc1nncn1N`: the growth inhibition in test [1] was -5.25%; in test [2] it was -10.9%; in test [3], -23.4%; in test [4] it was 51.3%; in test [5], -17.5%; in test [6], -6.25%.
